Values joined by “and” are separate entries in the source; they are usually repeats but may differ in a detail not shown here. Equal values may be shown once. This is part of a sample that, as a whole, favours compounds with a hit. Of some 83,000 tested, about 20% had one in any assay.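 The endpoint reported here, percent growth, reads 100 for growth as untreated, 0 for no net growth and -100 for all cells dead.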 Active and inactive are the calls of the source. The calls were made as follows: active = growth percent below 10; inactive = the rest.
What was measured:
Assay in all cases: NCI-60 one-dose screen, 48 h (100 = growth as untreated, 0 = no growth, -100 = all killed)
Details in all cases: 10 µM unless noted
[1] = tested on: HCT-15 colon
[2] = tested on: HT29 colon
[3] = tested on: SNB-75 CNS
[4] = tested on: SNB-19 CNS
[5] = tested on: U251 CNS
[6] = tested on: PC-3 prostate
[7] = tested on: SK-MEL-5 melanoma
[8] = tested on: UACC-62 melanoma
[9] = tested on: LOX IMVI melanoma
[10] = tested on: SK-MEL-28 melanoma
[11] = tested on: SK-MEL-2 melanoma
[12] = tested on: EKVX NSCLC
[13] = tested on: SN12C renal
[14] = tested on: UO-31 renal
[15] = tested on: ACHN renal
[16] = tested on: CAKI-1 renal
[17] = tested on: A498 renal
[18] = tested on: CCRF-CEM leukemia
[19] = tested on: MOLT-4 leukemia
[20] = tested on: TK-10 renal

Measured: growth

NC1(c2ccc(-c3ccc4ncnc(NCc5ccccc5)c4c3)cn2)COC1
inactive: [1] 109% and 102% | [2] 122% and 108% | [3] 115% and 103% | [4] 100% and 98.8% | [5] 112% and 108% | [6] 94.4% and 105% | [7] 101% and 107% | [8] 104% and 94% | [9] 99% and 102% | [10] 104% and 107% | [11] 112% and 113% | [12] 111% and 100% | [13] 105% and 101% | [14] 99.8% and 85.4% | [15] 102% and 109% | [16] 94.8% and 103% | [17] 118% and 134% | [18] 106% and 102% | [19] 112% and 101%

O=C(N/N=C/c1ccc(Cl)o1)c1[nH]c2ccc(Br)cc2c1-c1ccccc1
inactive: [6] 15.7% | [11] 12.3% | [12] 12%
active: [1] -33.9% | [2] -34.6% | [3] -32.9% | [4] 9.24% | [5] -89.9% | [7] -74.7% | [8] 3.42% | [9] -58.2% | [10] 2.44% | [13] -60.9% | [14] -34.5% | [15] -46% | [16] -0.252% | [17] -25.6% | [18] -2.11% | [19] 3.03%

COc1ccc(-c2cc(C(=O)Oc3ccc(C=O)cc3OC)nn2-c2ccc(S(C)(=O)=O)cc2)cc1
inactive: [1] 81.9% | [2] 110% | [3] 99.9% | [4] 94.5% | [5] 101% | [6] 90.7% | [7] 98% | [8] 88% | [9] 90.1% | [10] 117% | [11] 110% | [12] 98% | [13] 90.7% | [20] 147% | [15] 106% | [16] 98.3% | [17] 126% | [18] 83.6% | [19] 86.6%

FC(F)(F)c1cc2c(Cl)ncnc2n1CCN1CCOCC1
inactive: [2] 81.2% | [3] 53.5% | [4] 43.4% | [5] 78.5% | [6] 88.2% | [7] 88.2% | [8] 64.7% | [10] 74.1% | [11] 47.7% | [12] 92.8% | [13] 75.6% | [16] 75% | [18] 36.6% | [19] 20.2%
active: [1] 2.39% | [9] -12.7% | [14] -92.7% | [15] -45.4%

Nc1cc(-c2c[nH]c3ccc(Cl)cc23)nc2cc(-c3c[nH]c4ccccc34)nn12
active: [1] -87.1% | [2] -59.7% | [4] -59.5% | [5] -74.4% | [6] -12% | [7] -87% | [8] -82.7% | [9] -94.6% | [10] -66.9% | [11] -45.8% | [12] -23.7% | [13] 6.54% | [20] -7.78% | [15] 0.126% | [16] -19.1% | [17] -14% | [18] -16.6% | [19] -27.4%
inactive: [3] 19.4%

CCOc1ccccc1[C@H]1C(C(=O)c2ccc(Cl)cc2)C2(N[C@@H]1c1ccccc1)C(=O)Nc1ccc(Br)cc12 (stereo partly drawn)
inactive: [3] 44.4% | [4] 17.1%
active: [1] -5.64% | [2] -62.1% | [5] 0.419% | [6] 5.34% | [7] -89.3% | [8] -46.8% | [9] -100% | [10] -23.4% | [11] -66.8% | [12] 3.88% | [13] -86.6% | [14] 5.4% | [15] 1.27% | [16] 7.21% | [17] -22.5% | [18] 4.88% | [19] -23.2%

Cc1oc(-c2ccccc2)nc1CN[C@@H]1C[C@@H]2C[C@H]([C@H]1C)C2(C)C
inactive: [1] 18.8% | [3] 79.2% | [4] 37.6% | [5] 41.2% | [6] 30.8% | [11] 85.7% | [12] 42.4% | [13] 10.1% | [20] 80.8% | [15] 25.8% | [16] 44.5% | [17] 31.6% | [18] 23.7%
active: [2] 7.34% | [7] -94.1% | [8] -32.6% | [9] -95.5% | [10] 2.07% | [19] 0.127%

S=C(Nc1ccc(OCc2nc3ccc(Cl)cc3[nH]2)cc1)NC1CCCCC1
active: [1] -63.4% | [2] -47.2% | [5] -48.1% | [7] -96.6% | [8] -12.7% | [9] -100% | [10] 0.982% | [11] -44.9% | [12] -7.76% | [13] -80.6% | [20] -10.8% | [15] -16% | [16] -5.65% | [17] -1.77% | [18] 5.6% | [19] 1.31%
inactive: [3] 10.7% | [4] 10% | [6] 17.6%

COc1cc(/C=C/C(=O)c2cnn(-c3cc(=O)[nH]c4ccc(Br)cc34)c2C)cc(OC)c1OC
active: [1] -54.9% | [2] -58.7% | [3] 9.81% | [4] -2.48% | [5] -76.7% | [6] -23.9% | [7] -96.2% | [8] -71.7% | [9] -89.8% | [10] -53% | [11] -59.6% | [12] -57.8% | [13] -7.58% | [14] -80.7% | [15] -34.9% | [16] -4.42% | [17] 6.24% | [18] -19.6% | [19] -12.3%

CCC1(OC(=O)c2ccccc2SSCCOC(=O)CCCCC2SCC3NC(=O)NC32)C(=O)OCc2c1cc1n(c2=O)Cc2cc3ccccc3nc2-1 (stereo not drawn)
active: [18] 9.01%
inactive: [1] 64.7% | [2] 67.8% | [3] 81.3% | [4] 36.7% | [5] 36.2% | [6] 37.4% | [7] 21.1% | [8] 17.7% | [9] 33.9% | [10] 96% | [11] 103% | [12] 52.1% | [13] 32.3% | [14] 38.4% | [15] 20.3% | [16] 10.5% | [17] 104% | [19] 21.8%

Cn1cc(-c2cc(N)n3nc(-c4c[nH]c5ccccc45)cc3n2)c2cc(F)ccc21
inactive: [3] 71.5% | [4] 15% | [6] 17.4% | [7] 67.4% | [8] 66.3% | [10] 77.5% | [11] 51.6% | [12] 60.2% | [13] 47.1% | [20] 50.6% | [15] 31.7% | [16] 77.5% | [17] 99% | [19] 25.7%
active: [1] -77.5% | [2] -35.4% | [5] -39.4% | [9] -80.7% | [18] -0.0318%

CCOc1ccc2[nH]c(=O)c(C(c3nnnn3CC3CCCO3)N3CCN(Cc4ccccc4)CC3)cc2c1 (stereo not drawn)
active: [3] -22.2%
inactive: [1] 99.7% | [2] 117% | [4] 38.5% | [5] 60.9% | [6] 94% | [7] 104% | [8] 76.3% | [9] 87.2% | [10] 101% | [11] 102% | [12] 86.9% | [13] 88.2% | [14] 99.9% | [15] 61.2% | [16] 76.3% | [17] 76% | [18] 93.7% | [19] 101%

C=CCn1c(O)c(N=Nc2nc(-c3cc4ccccc4oc3=O)cs2)c2ccccc21
active: [3] -25%
inactive: [1] 98.4% | [2] 17.2% | [4] 38.7% | [5] 13.3% | [6] 56.4% | [7] 33.3% | [8] 52.6% | [9] 70.1% | [10] 49.8% | [11] 64.4% | [12] 55.7% | [13] 90.7% | [14] 101% | [20] 90.9% | [16] 94.3% | [18] 35.8% | [19] 98.3%

O=C(OCCOCCO)N(c1cccc(Br)c1)c1nc(SCCN2CCOCC2)nc2c1cnn2CC(Cl)c1ccc(Br)cc1 (stereo not drawn)
active: [1] -38.8% | [2] 0.205% | [4] -69% | [8] -58.9% | [9] -92.8% | [10] -43.5% | [11] -60.3% | [14] -3.09% | [15] 2.9% | [18] -18.4% | [19] -24.3%
inactive: [3] 47.7% | [5] 14.9% | [6] 12.1% | [7] 34.2% | [12] 26.6% | [13] 20.3% | [16] 27.8% | [17] 45.5%

COc1cc(C=O)ccc1Oc1nc(Nc2ccc(F)cc2)nc(N(C)C)n1
inactive: [1] 88.4% and 18.6% | [2] 105% and 69.2% | [3] 47.7% and 58.3% | [4] 87.6% and 68.2% | [5] 85% and 36.5% | [6] 90.3% and 61.7% | [7] 32.3% and 76.3% | [8] 63% and 85.7% | [9] 54.3% | [10] 99.9% and 84.4% | [11] 62.6% and 85.2% | [12] 76.9% and 60.4% | [13] 92.2% and 58.5% | [14] 67.6% and 48.7% | [15] 105% and 63.3% | [16] 69.2% and 58.3% | [17] 98.6% and 123% | [18] 86.1% and 18.1% | [19] 73.1% and 23.8%
